From PubChem BioAssay (Tox21) come the findings set out here.

Structures are written as SMILES. Records with an inconclusive call do not appear. A number with no mark means an inactive call. Calls of active or inactive are those of the source. Unless noted, calls follow the shape of the full dose curve.

Test [1] can be described thus: qHTS assay to identify small molecule agonists of the NFkB signaling pathway - cell viability counter screen (AID 1159515). Also: nearly all actives have a fitted effect of over 55% in size. Also: potency is read from the fitted curve at half-maximal effect. As to activity, negative = cytotoxic: % is scaled to controls: 0 for no effect and ±100 for the full control effect. Conditions: NFkB-bla ME-180 viability, CellTiter-Glo luminescence, 5 h; series mostly up to 61 µM. The essentials: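 Luminescence from CellTiter-Glo (30 min, room temperature) gives viability, measured in the same wells as the beta-lactamase reporter read. Cells were NFkB-bla ME-180, 2,000 per well, treated 5 hr with compounds.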

The nature of test [2]: qHTS assay to identify small molecule agonists of the endoplasmic reticulum stress response signaling pathway (AID 1159516; active = well fitted activation curve with a large enough effect in the signal ratio in the repeat runs, not every such curve was filed as active; the % refers to the signal ratio; also: % is scaled to controls: 0 for no effect and ±100 for the full control effect). Conditions: ESRE-bla HeLa, ER stress beta-lactamase reporter, 5 h; series mostly up to 61 µM. The procedure, abridged: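 Read-out is beta-lactamase cleavage of a FRET substrate (405 nm excitation; 460 and 530 nm emissions) in ESRE-bla HeLa cells after a 5 hr compound exposure at 37 C. Substrate incubation ran 2 hr at room temperature.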
For orientation: qHTS replaces the single test concentration by a dilution series.

Test [3] is described as follows: qHTS assay to identify small molecule agonists of the endoplasmic reticulum stress response signaling pathway - cell viability counter screen (AID 1159517). Also: % is scaled to controls: 0 for no effect and ±100 for the full control effect; nearly all actives have a fitted effect of over 50% in size. The conditions noted are these: ESRE-bla HeLa viability, CellTiter-Glo luminescence, 5 h; series mostly up to 61 µM. The essentials: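 Counter-screen wells were identical to the reporter wells. Cells were plated at 1,500 per well and dosed for 5 hr, then read for luminescence 30 min after CellTiter-Glo addition.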

Test [4] is described as follows: qHTS assay to identify small molecule antagonists of the retinoid-related orphan receptor gamma (ROR-gamma) signaling pathway - cell viability counter screen (AID 1159520; active = well fitted curve in the direction sought with a large enough effect in the repeat runs; an effect the other way counts as inactive or inconclusive; also: nearly all actives have a fitted effect of over 50% in size; also: potency is read from the fitted curve at half-maximal effect; as to activity, negative = cytotoxicity: % is scaled to controls: 0 for no effect and ±100 for the full control effect). Conditions: Tet-on RORgamma CHO cells viability, ATP luminescence, 16 h; series mostly up to 92.4 µM. The essentials:
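Tet-on ROR gamma CHO cells were given compounds for 2 hr, then doxycycline hyclate at 1 uM final, and incubated 16 hr at 37 C. Viability was measured as ATP content by CellTiter-Glo luminescence.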

The target in test [5] is Nuclear receptor ROR-gamma (Homo sapiens) (UniProt P51449). Nature of the test: qHTS assay to identify small molecule antagonists of the retinoid-related orphan receptor gamma (ROR-gamma) signaling pathway (AID 1159521; active = well fitted curve in the direction sought with a large enough effect in the repeat runs; an effect the other way counts as inactive or inconclusive; also: nearly all actives have a fitted effect of over 50% in size; also: potency is read from the fitted curve at half-maximal effect). Conditions: Tet-on RORgamma CHO cells, RORE-luciferase, 16 h; series mostly up to 92.4 µM. The procedure, abridged: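 Decreased RORE-driven luciferase luminescence indicates antagonism. Tet-on RORγ CHO cells received compound, then 1 uM final doxycycline 2 h later; signal read after 16 h incubation.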

A short description of test [6]: qHTS assay to identify small molecule agonists of the AP-1 signaling pathway - cell viability counter screen (AID 1159525). Also: nearly all actives have a fitted effect of over 55% in size. The conditions noted are these: ME-180 AP-1-bla cells viability, ATP luminescence, 5 h; series mostly up to 76.8 µM. The procedure, abridged:
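AP-1-bla ME-180 cells in Opti-MEM with 0.5% dialyzed FBS, compound exposure 5 h at 37 C in 15-point titration. Viability read in the same wells as ATP content by CellTiter-Glo luminescence, normalised to tetra-n-octylammonium bromide and DMSO controls.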

A short description of test [7]: qHTS assay to identify small molecule agonists of the vitamin D receptor (VDR) signaling pathway - cell viability counter screen (AID 743224; active = well fitted curve in the direction sought with a large enough effect in the repeat runs; an effect the other way counts as inactive or inconclusive; also: % is scaled to controls: 0 for no effect and ±100 for the full control effect; nearly all actives have a fitted effect of over 50% in size). Conditions: VDR-bla HEK293T viability, CellTiter-Glo luminescence, 16 h; series mostly up to 62.6 µM. The procedure, abridged: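 Luminescence from CellTiter-Glo, read after 30 min at room temperature, reports viability of VDR-bla cells treated with compounds for 16 h at 37C in the wells used for the beta-lactamase FRET read.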

Test [8] is described as follows: qHTS assay to identify small molecule antagonists of the vitamin D receptor (VDR) signaling pathway - cell viability counter screen (AID 743225; active = well fitted curve in the direction sought with a large enough effect in the repeat runs; an effect the other way counts as inactive or inconclusive). Conditions: VDR-bla HEK293T viability, CellTiter-Glo luminescence, 16 h; series mostly up to 61 µM. The essentials:
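Parallel cytotoxicity test: VDR-UAS-bla HEK 293T, 3 nM (final) 1-alpha,25-dihydroxyvitamin D3 with test compound, 16 h, 37C. Endpoint is CellTiter-Glo luminescence in the same wells.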

Test [9] can be described thus: qHTS assay to identify small molecule agonists of the AP-1 signaling pathway (AID 1159526). Also: % is scaled to controls: 0 for no effect and ±100 for the full control effect. Conditions: ME-180 (cervical carcinoma) AP-1-bla reporter, beta-lactamase FRET ratio, 5 h; series mostly up to 76.8 µM.
For test [10], the target named is Retinoic acid receptor RXR-alpha (Homo sapiens) (UniProt P19793). Nature of the test: qHTS assay to identify small molecule agonists of the RXR signaling pathway (AID 1159527). Also: % is scaled to controls: 0 for no effect and ±100 for the full control effect; nearly all actives have a fitted effect of over 35% in size. Conditions: HEK293T RXRa-UAS-bla, beta-lactamase ratio, 16 h; series mostly up to 76.8 µM. The procedure, abridged: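 16 hr incubation of compound-treated RXR-alpha-UAS-bla HEK 293T cells (2% charcoal-stripped FBS, 37 C) preceded a 2 hr room-temperature LiveBLAzer FRET substrate step and blue/green fluorescence measurement.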
Retinoic acid receptor RXR-alpha (Homo sapiens), sequence (P19793 whole entry, looked up): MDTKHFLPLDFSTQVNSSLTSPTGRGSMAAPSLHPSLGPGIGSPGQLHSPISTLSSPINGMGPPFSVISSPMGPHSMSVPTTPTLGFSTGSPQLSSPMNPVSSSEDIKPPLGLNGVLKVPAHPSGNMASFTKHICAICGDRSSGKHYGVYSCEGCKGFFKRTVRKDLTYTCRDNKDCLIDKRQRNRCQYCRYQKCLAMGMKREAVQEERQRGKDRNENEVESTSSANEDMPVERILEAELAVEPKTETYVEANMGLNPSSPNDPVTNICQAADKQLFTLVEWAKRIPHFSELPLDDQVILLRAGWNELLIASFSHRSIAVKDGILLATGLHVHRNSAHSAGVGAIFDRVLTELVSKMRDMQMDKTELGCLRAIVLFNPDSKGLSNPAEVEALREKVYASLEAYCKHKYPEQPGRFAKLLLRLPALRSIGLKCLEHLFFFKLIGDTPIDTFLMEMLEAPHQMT

For the compound `CCCOC(C(=O)OC1CCN(C)CC1)(c1ccccc1)c1ccccc1`, the Potency result in [1], in [2], in test [3], in [4] and in [6] was “inactive” each time. Further, in test [5], the Potency was 13.3 µM (active).

Take `CCCCCCCCCCCCCCCCOS(=O)(=O)O`: the Potency entry in test [1], in test [2], in test [3], in [4] and in [5] was “inactive” in each case.

Turning to `C#C[C@]1(O)CC[C@H]2[C@@H]3CCc4cc(OC5CCCC5)ccc4[C@H]3CC[C@@]21C`, the Potency result in test [7], in test [2] and in [3] was “inactive” each time. The Potency in test [1] is 21.3 µM (active); in test [4] it was 29.8 µM (active); in test [5], 10.6 µM (active).

As to `CCOC(=O)NCCOc1ccc(Oc2ccccc2)cc1`, the Potency entry in test [8], in test [1], in [2], in [3], in [4] and in test [6] was “inactive” in each case. In test [5], the Potency was 43.3 µM (active).

As for `Nc1ccc(S(=O)(=O)Nc2ccccc2)cc1`, the Potency entry in test [1], in [2], in [3], in [4], in test [5] and in test [9] was “inactive” throughout. Further, the Potency entry in [10] was “inactive”.

`C/C=C(/C(=C/C)c1ccc(OC(C)=O)cc1)c1ccc(OC(C)=O)cc1`: the Potency entry in [1], in [2], in [3], in test [4] and in test [5] was “inactive” in each case.

Regarding `CCCCC/C=C\C/C=C\CCCCCCCC(=O)NC(C)c1ccccc1` (stereo not given), the Potency entry in test [7], in test [8], in [1], in test [2], in [3] and in [4] was “inactive” each time. Moreover, the Potency result in test [5] and in test [9] was “inactive” throughout.

Take `CCOC(=O)C(O)c1ccccc1` (stereo not given): the Potency result in test [7], in test [8], in [1], in test [2], in test [3] and in test [4] was “inactive” each time. Further, the Potency result in test [5], in test [9] and in test [10] was “inactive” in each case.

On to `Cc1ccccc1S(=O)(=O)O`, for which the Potency result in [7], in test [8], in [1], in test [2], in test [3] and in test [4] was “inactive” each time. Besides, the Potency result in [5], in test [9] and in [10] was “inactive” throughout.

Regarding `CCN(CC)CCOC(=O)C(c1ccccc1)C1CCCCC1` (stereo not given), the Potency entry in test [7], in test [1], in [2], in test [3], in test [4] and in test [5] was “inactive” each time.

On to `C=CC1CC2C=CC1C2` (stereo not given), for which the Potency entry in test [7], in test [8], in test [1], in test [2], in test [3] and in test [4] was “inactive” throughout. The Potency result in [6], in test [9] and in test [10] was “inactive” each time.

`CCCCNc1ccc(C(=O)OCCOCCOCCOCCOCCOCCOCCOCCOCCOC)cc1`: the Potency result in test [7], in [8], in test [1], in [2], in test [3] and in test [4] was “inactive” in each case. Also, the Potency entry in test [6], in [9] and in test [10] was “inactive” throughout.

For `CC1=CCCC(C)(C)C12CCC(C)O2` (stereo not given), the Potency result in test [7], in test [8], in [1], in test [2], in [3] and in test [4] was “inactive” in each case. Besides, the Potency entry in [6], in [9] and in [10] was “inactive” each time.

With `C/C(=C(\CCOP(=O)(O)O)SC(=O)c1ccccc1)N(C=O)Cc1cnc(C)nc1N`, the activity change, negative = cytotoxicity in test [7] is -3.71% [at 5.95 µM]; in test [3], 8.35% [at 6.95 µM]. In addition, the values for the viability change, negative = cytotoxic in test [8] and in test [6] were 2.62% [at 6.95 µM] and -3.18% [at 6.97 µM], respectively. Moreover, the activity, negative = cytotoxic in test [1] is 2.97% [at 6.95 µM]. For the same compound, the activation in test [2] is -0.946% [at 6.95 µM]; in test [9], -6.29% [at 6.97 µM]; in test [10], 7.58% [at 6.98 µM]. The activity, negative = cytotoxicity in [4] is -0.156% [at 8.39 µM].

Consider `Nc1cccc(S(=O)(=O)c2cccc(N)c2)c1`, for which the Potency result in [7], in test [8], in test [1], in test [2], in test [3] and in test [4] was “inactive” each time. For the same compound, the Potency entry in test [6], in test [9] and in test [10] was “inactive” throughout.

For the compound `NCC(=O)CCC(=O)O`, the Potency entry in test [7], in test [8], in [1], in test [2], in test [3] and in test [4] was “inactive” in each case. The Potency result in test [6], in [9] and in test [10] was “inactive” each time.

Regarding `COc1cc(Cl)c(OC)cc1N`, the Potency entry in test [7], in [8], in [1], in test [2], in test [3] and in test [4] was “inactive” throughout. Also, the Potency result in test [6], in [9] and in [10] was “inactive” each time.

Turning to `CC(=O)NO`, the Potency entry in test [7], in test [8], in [1], in [2], in test [3] and in test [4] was “inactive” each time. Also, the Potency result in test [6], in test [9] and in test [10] was “inactive” each time.

Consider `CCCC(=O)Nc1ccc(O)c(C(C)=O)c1`, for which the Potency result in test [7], in [8], in test [1], in [2], in test [3] and in test [4] was “inactive” throughout. In addition, the Potency entry in test [6], in test [9] and in test [10] was “inactive” each time.

On to `CCCCOC(=O)CCCCCCCC(=O)OCCCC`, for which the Potency entry in test [7], in [8], in test [1], in [2], in test [3] and in test [4] was “inactive” in each case. In addition, the Potency result in test [6], in [9] and in test [10] was “inactive” in each case.

In the case of `CCOC(=O)Cc1cccc2ccccc12`, the Potency result in [7], in test [8], in [1], in test [2], in test [3] and in test [4] was “inactive” throughout. Further, the Potency entry in test [6], in test [9] and in test [10] was “inactive” each time.

Consider `CC[N+](C)(CC)CCOC(=O)C(O)(c1ccccc1)C1CCCCC1` (stereo not given), for which the Potency entry in test [7], in [8], in test [1], in [2], in test [3] and in test [4] was “inactive” each time. Moreover, the Potency entry in [6], in [9] and in test [10] was “inactive” in each case.

With `C[C@@H]1C[C@H]2[C@@H]3CCC4=CC(=O)C=C[C@]4(C)[C@@]3(F)[C@@H](O)C[C@]2(C)[C@@]1(O)C(=O)COC(=O)c1ccncc1`, the Potency result in test [7], in test [8], in test [1], in test [2], in [3] and in test [4] was “inactive” each time. Moreover, the Potency result in test [6], in test [9] and in [10] was “inactive” throughout.
